Measured values published in PubChem BioAssay.
Active and inactive are the calls of the source.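 How the source made its calls, unless noted: active means inhibition at or above 50% at 10 µM; inactive means inhibition below 50%.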

Legend:
[1] = inhibitors of TNFa-induced NFkB p65 translocation, primary screen, imaging, HUVEC, MLSMR starter and 10KST1 sets (AID 438;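 active means inhibition above 20% together with a positive visual image hit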;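 further: compound added about 3h40 before a 20 min TNFalpha stimulation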;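 on inhibition: signal is the nuclear over cytoplasmic p65 intensity ratio per well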); conditions: HUVEC TNFa-induced p65 nuclear translocation; cell count: measured here: nuclei count (cytotoxicity indicator), at 2.08 µM; inhibition: at 2 µM, stronger effect = higher value, 0% TNFa-plus-vehicle, 100% no-TNFa wells
[2] = inhibitors of mutant huntingtin aggregation, primary screen, imaging, exon1htt(103Q)mCFP cells, high-content imaging (AID 483;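 active means visual image review flags a hit and inhibition of aggregation exceeds 20%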;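 further: compound exposure lasted 3 days before fixation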;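 on nuclei count: percent of the per-plate median nuclei count of sample wells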); conditions: exon1htt(103Q)mCFP cell line, aggregate imaging, at 2 µM; inhibition of aggregation: stronger effect = higher value; nuclei count: measured here: cell count, toxicity
[3] = inhibitors of E-selectin induction by TNFa, primary screen, imaging, HUVEC, immunofluorescence, MLSMR starter and 10KST1 sets (AID 487;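 active means visually confirmed hit in the image check and inhibition above 20%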;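 on inhibition: signal is fraction of cell area covered by stained E-selectin grains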;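 on nuclei count: 100% = median nuclei count of all wells on the same plate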); conditions: HUVEC TNFalpha-induced E-selectin immunofluorescence imaging, at 2 µM; inhibition: stronger effect = higher value; nuclei count: measured here: cell number, toxicity
[4] = biological target: Voltage-gated potassium channel subunit beta-2 (Rattus norvegicus) (UniProt P62483); assay: KvBeta enzyme negative modulators, primary screen, biochemical, NADPH fluorescence (AID 622;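 active means fluorescence slope higher than the sample average by over 3 SD, cut at about -0.22 in these data, passing the limit was not always enough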;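 further: slope of raw intensity against log time taken from 70 to 1610 s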); conditions: recombinant KvBeta, 4-cyanobenzaldehyde reduction, at 10 µM, stronger effect = higher value
[5] = biological target: Voltage-gated potassium channel subunit beta-2 (Rattus norvegicus) (UniProt P62483); assay: KvBeta positive modulators, primary screen, biochemical, NADPH fluorescence (AID 623;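 active means NADPH fluorescence slope more negative than the mean of all samples by about 3 SD, 99.7% confidence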;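 further: fluorescence intensity change per second fitted from 20 to 320 s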); conditions: Recombinant KvBeta, NADPH fluorescence decrease slope, 10 min; at 10 µM; stronger effect = lower value
[6] = biological target: Alpha-2C adrenergic receptor (Homo sapiens) (UniProt P18825); assay: modulators of alpha2C/GIRK thallium flux, primary screen, cell-based, HEK293 alpha2C/GIRK1/2 (AID 624;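 active means fluorescence slope after compound addition differing from the mean of all screened samples at 99.7% confidence, in either direction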;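 further: slope of fluorescence ratio to pre-addition baseline per second over 15 to 24 s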); conditions: thallium flux BTC fluorescence, at 10 µM, actives lie on both sides
[7] = inhibitors of Sendai virus-induced IRF3 signaling, primary screen, TLR/RLR signaling modifier project, cell-based, Sendai virus stimulus, luciferase, 10K MLSCN set (AID 602276); conditions: HEK293 RL24 IRF3 luciferase reporter, at 10 µM, stronger effect = higher value;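 further: firefly luciferase from ISG56 promoter only with Renilla not read in this screen; 0% = Sendai virus plus DMSO and 100% = medium plus DMSO without virus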
[8] = inhibitors of poly I:C-induced TLR3 signaling, primary screen, cell-based, poly I:C stimulus, luciferase, 10K MLSCN set (AID 602277;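 active means inhibition of the reporter signal at or above 50%; inactive means inhibition below 50%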); conditions: HEK293-TLR3 RL24 IRF3 luciferase reporter, at 10 µM, stronger effect = higher value

Sequence of Voltage-gated potassium channel subunit beta-2 (Rattus norvegicus) (P62483 whole entry, looked up): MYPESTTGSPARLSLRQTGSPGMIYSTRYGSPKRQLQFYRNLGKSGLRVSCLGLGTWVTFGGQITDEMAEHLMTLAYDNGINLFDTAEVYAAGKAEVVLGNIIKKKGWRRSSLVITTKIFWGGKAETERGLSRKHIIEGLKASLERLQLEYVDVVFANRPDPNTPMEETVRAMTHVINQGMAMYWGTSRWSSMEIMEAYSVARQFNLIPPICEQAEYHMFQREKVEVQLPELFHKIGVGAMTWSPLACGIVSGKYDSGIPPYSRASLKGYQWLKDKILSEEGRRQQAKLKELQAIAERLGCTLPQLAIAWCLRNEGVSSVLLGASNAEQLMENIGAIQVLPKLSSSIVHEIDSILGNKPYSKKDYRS
Sequence of Alpha-2C adrenergic receptor (Homo sapiens) (P18825 whole entry, looked up): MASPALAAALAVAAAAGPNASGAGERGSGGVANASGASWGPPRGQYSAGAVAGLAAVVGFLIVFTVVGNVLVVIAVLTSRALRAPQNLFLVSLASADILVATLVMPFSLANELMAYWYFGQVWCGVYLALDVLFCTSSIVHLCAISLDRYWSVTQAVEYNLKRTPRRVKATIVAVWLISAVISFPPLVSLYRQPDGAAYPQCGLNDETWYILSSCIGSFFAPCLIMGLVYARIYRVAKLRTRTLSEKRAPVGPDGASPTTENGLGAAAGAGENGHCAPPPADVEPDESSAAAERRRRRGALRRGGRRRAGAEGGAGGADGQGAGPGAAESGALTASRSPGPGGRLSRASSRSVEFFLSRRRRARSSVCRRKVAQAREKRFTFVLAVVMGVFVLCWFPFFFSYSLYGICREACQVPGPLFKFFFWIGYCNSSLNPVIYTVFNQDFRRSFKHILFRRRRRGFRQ

SMILES | cell count [1] | inhibition [1] | inhibition of aggregation [2] | nuclei count [2] [%] | inhibition [3] | nuclei count [3] [%] | fluorescence slope [4] | NADPH fluorescence slope [5] | slope [6] | inhibition [7] | inhibition [8]
O=C(CNCC1CCCO1)Nc1ccccc1-n1cccc1 (stereo not drawn) | 671 | -11.4% (inactive) | 1.7% (inactive) | 90.8 | -127% (inactive) | 127 | -0.291 (inactive) | -4.7e-05 (inactive) | 0.00473 (inactive) | 2.08% (inactive) | 15% (inactive)
CCCCC(=O)NCCc1ccc(S(N)(=O)=O)cc1 | 555 | 10.7% (inactive) | 1.1% (inactive) | 101 | -35% (inactive) | 88.9 | -0.412 (inactive) | -5.1e-05 (inactive) | 0.0057 (inactive) | 3.38% (inactive) | 10.4% (inactive)
O=C(c1ccco1)N1CCN(S(=O)(=O)c2ccc(Oc3ccccc3)cc2)CC1 | 243 | 22.6% (inactive) | -4.9% (inactive) | 77.4 | -81.4% (inactive) | 111 | -0.519 (inactive) | 2.5e-06 (inactive) | 0.00632 (inactive) | 5.47% (inactive) | -52.2% (inactive)
CCCOc1ccccc1NC(=O)c1c(-c2ccccc2)noc1C | 800 | 4.6% (inactive) | 8.8% (inactive) | 111 | -43.4% (inactive) | 112 | -0.584 (inactive) | -1.4e-05 (inactive) | 0.00575 (inactive) | 10.6% (inactive) | 25.8% (inactive)
O=C(CCSc1nc(-c2ccco2)cc(C(F)(F)F)n1)Nc1ccc2c(c1)OCO2 | 429 | 1.8% (inactive) | 30.3% (inactive) | 95.1 | -52.9% (inactive) | 161 | -0.386 (inactive) | 2.5e-05 (inactive) | 0.00312 (inactive) | -4.65% (inactive) | -14.1% (inactive)
O=C1c2ccccc2CN1CCNS(=O)(=O)c1ccc(Cl)cc1 | 414 | -1% (inactive) | -2.3% (inactive) | 101 | -1.7% (inactive) | 97 | -0.389 (inactive) | -7.9e-06 (inactive) | 0.00712 (inactive) | 14.1% (inactive) | 25.9% (inactive)
COc1ccc(C2C3=C(OC(C)=O)c4ccccc4C3=Nc3c2c(=O)n(C)c(=O)n3C)cc1 (stereo not drawn) | 657 | 0.2% (inactive) | -0.9% (inactive) | 103 | -72.4% (inactive) | 116 | -0.41 (inactive) | -3.9e-05 (inactive) | 0.00537 (inactive) | 12.9% (inactive) | 12.4% (inactive)
Cn1c(=O)[nH]c(=O)c2c1ncn2CCN1CCOCC1 | 696 | -12.1% (inactive) | -10.8% (inactive) | 107 | -6.5% (inactive) | 102 | -0.512 (inactive) | 1.1e-05 (inactive) | 0.00632 (inactive) | 8.85% (inactive) | 16.4% (inactive)
